# Test results from ChEMBL document CHEMBL1157539, “Thousands of chemical starting points for antimalarial lead identification” (Nature, 2010).
# Test system: Plasmodium falciparum
# Experiment: GSK_TCMDC: Inhibition of Plasmodium falciparum Dd2 in whole red blood cells, using parasite LDH activity as an index of growth. Test compounds present at 2uM
# Assay type: functional
row,SMILES,Inhibition [%]
1,CN(C)CCNc1cc(-c2ccc3ccccc3c2)nc2ccccc12,58
2,O=C(NCCCCN1CC=C(c2ccc3c(c2OCc2ccccc2)CCCC3)CC1)c1ccc(-c2ccc(C(F)(F)F)cc2)cc1,82
3,CN1CCN(CCCN(Cc2ccc(-c3ccc(CNCCc4ccccc4)cc3)cc2)C(=O)c2cccs2)CC1.O=C(O)C(F)(F)F,78
4,N#Cc1ccc(-c2ccc(C(=O)NCCCCN3CCC(c4ccc5c(c4OCC(N)=O)CCCC5)CC3)nc2)cc1,97
5,Cc1cc(N[C@@H](Cc2ccccc2)C(=O)NCCOc2ccccc2)nc(NCCc2ccccc2)n1.O=C(O)C(F)(F)F,68
6,CCc1ccc(-n2cc(C(=O)c3cc(Br)ccc3O)cc(C#N)c2=O)cc1,30
7,CC(C)(CNCc1cccc(Oc2ccccc2)c1)c1nc(-c2ccnc(N)n2)c(-c2ccc(Cl)c(O)c2)[nH]1.Cl,99
8,CC(C)n1ncc2c(C(=O)N3CCCCCC3)cc(-c3ccccc3)nc21,42
9,COc1ccc(CCNCCCCCCNCCc2ccc(OC)c(OC)c2Cl)c(Cl)c1OC.Cl,0
10,CC(=O)Nc1ccc(CN(C)C2CCN(c3cc(NC(=O)c4cccc(C)c4)ccn3)CC2)cc1.O=C(O)C(F)(F)F,13
11,NC(=O)C1CCN(Cc2ccc(-c3ccc(-c4nc5cc(F)ccc5[nH]4)cc3)cc2)CC1.O=C(O)C(F)(F)F,100
12,OC1=C2C(=Nc3ccccc3SC2c2ccccc2)c2ccccc21 (stereo not given),94
13,Fc1cccc(COc2ccc(-n3ccc4c(NCCCn5ccnc5)ncnc43)cc2Cl)n1,29
14,Cc1cccc2nc(-c3ccc(-c4ccc(CN5CCC(C(N)=O)CC5)cc4)cc3)[nH]c12.O=C(O)C(F)(F)F,32
15,COc1ccc(NC(=O)/C=C/c2ccc(-c3ccccc3)cc2)cc1N1CCN(C)CC1.O=C(O)C(=O)O,46
16,Cc1cccc2nc(-c3ccc(-c4cccc(NC(=O)Nc5ccsc5)c4)cc3)[nH]c12,24
17,O=C(C=Cc1ccc(F)cc1)N1CCN(S(=O)(=O)c2ccc(Cl)cc2)CC1,93
18,CC(=O)c1ccc(-c2cccc3c(CC(=O)Nc4ccc5nccc(N6CCN(C)CC6)c5c4)cccc23)cc1,96
19,CN1CCN(c2nsc3ccc(-c4ccc(OCCN5CCCC5)cc4)cc23)CC1.O=C(O)C(F)(F)F,99
20,Cc1cc(C)c(NC(=O)NC2CCN(CCCCCNC(=O)/C=C/c3ccc(Cl)c(Cl)c3)C2)c(C)c1 (stereo not given),48

row,SMILES,Inhibition [%]
1,CC(CN(C)C)Oc1ccc2nc(-c3cccc(OCc4ccccc4)c3)[nH]c2c1C#N (stereo not given),94
2,O=C(NCCNc1ccnc(Nc2ccc(F)cc2)n1)c1cc2ccccc2s1,34
3,CCNc1cc(C(=O)N[C@@H](Cc2ccccc2)[C@H](O)CNCCCc2ccc(OC)cc2)cc(N2CCCC2=O)c1.O=C(O)C(F)(F)F,96
4,COc1ccc2nc(N3CCNCC3)nc(NCCCc3ccccc3)c2c1.Cl,43
5,Cl.O=C(/C=C/c1cccc(Cl)c1)Nc1ccc2nc(CN3CCCC3)ccc2c1,42
6,Nc1nc(N)c2c(ccc3c2ccn3CC2CC2)n1,3
7,CN1CCN(Cc2ccc(-c3cccc(-c4nc5ccccc5[nH]4)c3)cc2)CC1.O=C(O)C(F)(F)F,6
8,CN(Cc1ccccc1)C(=O)c1nn(CCCN2CCC(N3CCCC3)CC2)cc1-c1ccc(Cl)c(Cl)c1,66
9,NC1CCN(c2nc(NCCc3ccc(O)cc3)nc(NCc3ccccc3-c3ccc(C(F)(F)F)cc3)n2)CC1.O=C(O)C(F)(F)F,72
10,CCOC(=O)c1c(CSc2ccccc2)oc2cc(CN(C)C)c(O)c(Cl)c12,70
11,COc1ccc(C(=O)N2CCC3(CC2)C(=O)N(CC(=O)NC2CCCCC2)CN3c2ccccc2)c(OC)c1,99
12,CN(C)CCN1CCN(Cc2ccc(-c3cccc(-c4nc5ccccc5[nH]4)c3)cc2)CC1.O=C(O)C(F)(F)F,100
13,O=C(O)C(F)(F)F.c1cc(CNCCc2ccncc2)cc(-c2ccc(-c3nc4ccccc4[nH]3)cc2)c1,97
14,CO/C(=C\C=C\c1cc2cc(Cl)ccc2[nH]1)C(=O)NCCCN1CCN(c2cc(Cl)ccc2OC)CC1,21
15,Cc1[nH]c(C)c(-c2ccc(-c3ccc(OCC(F)(F)F)cc3)nc2)c(=O)c1Cl,96
16,CCc1ccccc1N1CCN(CCCCNC(=O)c2ccc(NC(=O)c3ccc(Cl)cc3)cc2)CC1,4
17,O=C(O)C(F)(F)F.c1cc(OCCN2CCCC2)ccc1CNC1CCN(CC2CCCCC2)CC1,54
18,CN1C(=CC(=O)NC(=O)c2ccccc2)C(C)(C)c2ccccc21,89
19,O=C(O)C(F)(F)F.Oc1ccc(CCCNc2nc(NCc3cccc4ccccc34)nc(NC3CCNCC3)n2)cc1,0
20,O=C(Nc1ccc(Cl)cc1)c1ccc(CN2CCCN(Cc3cccc(F)c3)CC2)cc1.O=C(O)C(F)(F)F,8
